In the library only some 19% were active in any assay of this set; here they are far more common.
Cycloheximide cs = affects cycloheximide protein synthesis inhibition readout, counter-screen; AID 2314; cell reporter, cycloheximide protein synthesis inhibition counterscreen; actives 12% (n = 300,000); max response, %; in the data active = max response mostly above about 13%, no sharp cut-off; inactive = mostly below about 14%; also: read at 38.3 µM for the half of the compounds with a filed dose; 0% is about no effect
Marburg entry inh = inhibitors of Marburg virus binding or cell entry; Marburg virus pseudotyped entry inhibition, cell reporter; Potency, µM (top dose mostly 37.8 µM), for inactives: top-dose activity change, negative = inhibition, hits mostly inhibitors; actives 1.8% (n = 300,000); AID 540276; calls by dose curve; tested in HEK293 cells; also: potency is read from the fitted curve at half-maximal effect; % is scaled to controls: 0 for no effect and ±100 for the full control effect
Pf growth 96h = P. falciparum growth inhibition at 96 hour, primary screen for plastid delayed-death inhibitors | P. falciparum luciferase reporter growth, 96 h | Potency, µM (series often up to 28.7 µM), for the others: at the highest dose activity change, negative = inhibition, actives largely listed as inhibitors | actives 6.9% (n = 320,000) | AID 504834; also: potency is read from the fitted curve at half-maximal effect; % is scaled to controls: 0 for no effect and ±100 for the full control effect
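96 h incubation, 37 C, 5% CO2, of luciferase-reporter P. falciparum-infected RBCs (2% hematocrit, 0.05% parasitemia final) with test compounds; endpoint luminescence.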
Pf growth 48h = inhibits P. falciparum growth in the first generation, 48 h | P. falciparum luciferase growth in erythrocytes, 48 h | AID 504832 | Potency, µM (top dose mostly 28.7 µM), for the others: top-dose activity change, negative = inhibition, usual class: inhibitors | actives 5.9% (n = 310,000); also: potency is read from the fitted curve at half-maximal effect; % is scaled to controls: 0 for no effect and ±100 for the full control effect
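First compound was added to culture medium, then infected red cells at 0.1% parasitemia and 2% hematocrit (final). After incubation at 37 C under 5% CO2, luciferase detection reagent was dispensed and light output recorded.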
Shiga inhibitor = inhibitors of Shiga toxin in Vero cells. actives 9.2% (n = 290,000). inhibition, % at 38.7 µM. AID 2315. Vero cells, Shiga toxin protein synthesis inhibition reporter; in the data active = inhibition mostly above about 28%, no sharp cut-off; inactive = mostly below about 43%; also: 0% is about no effect
LASV entry inh = blocks Lassa virus binding to or entry into cells | Lassa virus pseudotype entry inhibition, cell reporter | actives 1.2% (n = 300,000) | AID 540256 | Potency, µM (highest dose often 37.9 µM), inactives show top-dose activity change, negative = inhibition, most hits filed as inhibitors; calls by dose curve; tested in HEK293 cells; also: potency is read from the fitted curve at half-maximal effect; % is scaled to controls: 0 for no effect and ±100 for the full control effect; nearly all actives have a fitted effect of over 50% in size
Active calls of the source: *; [ ] = remark or other dose. Unless noted, calls follow the shape of the dose curve; as a rule, active = well fitted inhibition curve with a large enough effect; inconclusive = small, poorly fitted or top-dose-only effect, or another doubt; inactive = no such curve, though single readings can be large or run the other way.

Results for COc1ccc(C(C(=O)NC2CCCCC2)N(C(=O)c2ccco2)c2ccc(-n3cnnn3)c(C)c2)cc1 (centres undefined) ?
Marburg entry inh: -6%; LASV entry inh: -10%

What do the screens show for `O=C(c1ccc(N2C(=O)C3C4CC(C(Br)C4Br)C3C2=O)cc1)N1CCCCC1` (centres undefined)?
Cycloheximide cs: -3; Marburg entry inh: 5%; Pf growth 96h: 71%; Pf growth 48h: inconclusive; Shiga inhibitor: -3; LASV entry inh: 4%

How did CCCCOc1ccc(-c2nnn(C(C)C(=O)OCC)n2)cc1 (centres undefined) do in these assays?
Cycloheximide cs: 8; Marburg entry inh: 10%; Pf growth 48h: 51%; Shiga inhibitor: 33; LASV entry inh: 10%

Results for OCC1(Cc2ccccc2)CCCN(C2CCCC2)C1 (centres undefined) ?
Cycloheximide cs: -2; Marburg entry inh: inconclusive; Pf growth 96h: 22%; Pf growth 48h: inconclusive; Shiga inhibitor: -17; LASV entry inh: -22%[46.1 µM]

What do the screens show for `COc1ccc(N2CCN(C(c3ccccc3OC)c3nnnn3Cc3ccco3)CC2)cc1` (centres undefined)?
Cycloheximide cs: 8; Marburg entry inh: inconclusive; Pf growth 96h: inconclusive; Pf growth 48h: inconclusive; Shiga inhibitor: -22; LASV entry inh: inconclusive

What do the screens show for `CN(C)S(=O)(=O)N1C(=O)c2ccccc2C1=O`?
Cycloheximide cs: -2; Pf growth 96h: 14%; Pf growth 48h: 115%; Shiga inhibitor: -1

How did COc1ccc(OCc2cccc(C(=O)Nc3ccc(CN4CCCCC4)cc3)c2)cc1 do in these assays?
Cycloheximide cs: 127*; Marburg entry inh: inconclusive; Pf growth 96h: inconclusive; Pf growth 48h: inconclusive; Shiga inhibitor: active; LASV entry inh: inconclusive

How did CC1CCN(CC(=O)Nc2ccccc2-c2ccccc2)CC1 do in these assays?
Cycloheximide cs: -4; Marburg entry inh: -15%; Pf growth 96h: inconclusive; Pf growth 48h: inconclusive; Shiga inhibitor: 1; LASV entry inh: 0%

What do the screens show for `CCCCC(CC)CNC(=O)c1cccs1` (centres undefined)?
Cycloheximide cs: 5; Marburg entry inh: 3%; Pf growth 96h: 4.7µM*; Pf growth 48h: 5.2µM*; Shiga inhibitor: 31; LASV entry inh: 9%

Results for O=C(Cn1ncc2c1-c1ccccc1OC2)N(Cc1ccco1)C1CCCCC1 ?
Cycloheximide cs: -3; Marburg entry inh: 2%; Pf growth 96h: inconclusive; Shiga inhibitor: -9

Results for O=C(O)CC(CC(=O)Nc1ccc(C(=O)O)cc1)c1ccccc1 (centres undefined) ?
Cycloheximide cs: -2; Pf growth 96h: 27%; Pf growth 48h: -2%; Shiga inhibitor: -6

What do the screens show for `CC1CCN(c2ccccc2N)CC1`?
Cycloheximide cs: -3; Marburg entry inh: 17%; Pf growth 48h: 9%; Shiga inhibitor: 1; LASV entry inh: 1%

Results for Clc1ccc(OCc2noc(-c3ccsc3)n2)c(Cl)c1 ?
Cycloheximide cs: 50*; Marburg entry inh: inconclusive; Pf growth 96h: inactive; Pf growth 48h: 92%; Shiga inhibitor: 130*; LASV entry inh: 0%[46.1 µM]

Results for CCN(CC)C(=O)CCSc1nnc(-c2ccco2)o1 ?
Cycloheximide cs: 30*; Marburg entry inh: 2%[46.1 µM]; Pf growth 96h: inconclusive; Pf growth 48h: 123%; Shiga inhibitor: 37; LASV entry inh: 10%

What do the screens show for `CCOC(=O)CNC(=O)CSc1nnc(NC(=O)c2ccccc2Cl)s1`?
Cycloheximide cs: 29*; Marburg entry inh: -7%[46.1 µM]; Pf growth 96h: 34%; Pf growth 48h: 6%; Shiga inhibitor: 59*; LASV entry inh: -5%

What do the screens show for `Nc1ccc(-c2nc3ccc(N)cc3[nH]2)cc1`?
Cycloheximide cs: 24*; Pf growth 96h: inconclusive; Pf growth 48h: 240%; Shiga inhibitor: 40

How did Cc1ccc(NC(=O)CN2C(=O)S/C(=C\c3ccc(-c4cccc(C(=O)O)c4C)o3)C2=O)cc1 do in these assays?
Cycloheximide cs: 8; Marburg entry inh: 3%; Pf growth 48h: 33%; Shiga inhibitor: 52

Results for COc1ccc(S(=O)(=O)N2CCCC2C(=O)Nc2ccc(C)cc2)cc1 (centres undefined) ?
Cycloheximide cs: 2; Marburg entry inh: -10%; Pf growth 96h: 62%; Pf growth 48h: -26%; Shiga inhibitor: 1; LASV entry inh: 23%

Results for CCCc1cc(-c2ccc3c(c2)COc2c4ccccc4nn2-3)on1 ?
Pf growth 96h: 224%; Pf growth 48h: 148%

Results for COc1ccc(CNC(=O)c2ccc3c(c2)NC(=O)C(C)S3)cc1 (centres undefined) ?
Cycloheximide cs: 21*; Pf growth 96h: -9%; Pf growth 48h: 4%; Shiga inhibitor: 37*

Results for O=C(CCCN1C(=O)c2ccccc2C1=O)N1CCCCC1 ?
Cycloheximide cs: 12; Marburg entry inh: 1%[46.1 µM]; Pf growth 96h: 5.2µM*; Pf growth 48h: 25%; Shiga inhibitor: 28; LASV entry inh: 8%

What do the screens show for `CC(C)c1ccc(NC(=O)c2ccc(NC3=NC4CS(=O)(=O)CC4S3)cc2)cc1` (centres undefined)?
Cycloheximide cs: 3; Pf growth 96h: 28%; Pf growth 48h: -10%; Shiga inhibitor: 13

How did CCC1(C)N=C(c2ccc3c(c2)OCO3)CC(c2ccccc2O)N1 (centres undefined) do in these assays?
Cycloheximide cs: 44*; Marburg entry inh: inconclusive; Pf growth 48h: 4.7µM*; Shiga inhibitor: 66*; LASV entry inh: -14%

What do the screens show for `O=C1CCc2cc(S(=O)(=O)NCCc3ccccc3)cc3c2N1CC3`?
Marburg entry inh: 2%; Pf growth 96h: 8%; Pf growth 48h: 11%; LASV entry inh: -32%

How did CCCOC1CCCN(C(=O)CCc2nnc(-c3ccc4c(c3)OCO4)o2)C1 (centres undefined) do in these assays?
Cycloheximide cs: 46*; Marburg entry inh: 24%; Pf growth 96h: 13µM*; Pf growth 48h: 15%; Shiga inhibitor: 117*; LASV entry inh: 13%

How did COc1ccc(Cl)cc1NCC(=O)Nc1ccc(OC)c(S(=O)(=O)N2CCCCC2)c1 do in these assays?
Pf growth 96h: inconclusive; Pf growth 48h: 9.3µM*

What do the screens show for `CC(C)(C)c1ccc(CNc2cc(N3CCOCC3)ccc2[N+](=O)[O-])cc1`?
Cycloheximide cs: -3; Marburg entry inh: inconclusive; Pf growth 96h: 0%; Pf growth 48h: 13µM*; Shiga inhibitor: -13; LASV entry inh: inconclusive

What do the screens show for `COc1ccc(S(=O)(=O)N2CCOCC2)cc1NC(=O)COc1ccc(C(C)=O)cc1OC`?
Marburg entry inh: -6%; Pf growth 96h: 8%; Pf growth 48h: -25%; LASV entry inh: 21%
